FXIIa inh mix: blocks human factor XIIa in pooled compound mixtures. P00748. AID 684. inhibition, % at 5 µM. purified FXIIa, fluorogenic substrate. 62,000 compounds, 0.2% hits;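 further: 0% = enzyme without compound and 100% = no enzyme blank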
D1 allo mod: D1 dopamine receptor (human) allosteric modulation; HEK293 D1, CRE-luciferase, dopamine EC30 potentiation; actives deviate in either direction; B-score at 10 µM; 58,000 compounds, 5.9% hits; AID 641;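 active means luminescence count or its row- and column-corrected plate score outside the 99.7% band of the plate's sample wells, on either side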
M1 ag: M1 muscarinic receptor agonism | B-score at 10 µM | CHO-M1 cells, Fluo-4 calcium fluorescence, agonist mode; active compounds read high | 64,000 compounds, 3% hits;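 active means fluorescence rise, raw or as B-score row- and column-corrected plate score, outside the 99.7% band of its plate's samples, either direction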
M1 antagonist: M1 muscarinic receptor (rat) antagonism; CHO-M1 cells, Fluo-4 calcium, ACh EC80 antagonist mode; active compounds read low; B-score at 10 µM; 64,000 compounds, 3.4% hits; AID 628;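 active means calcium fluorescence response, raw or row-and-column corrected B-score, differing from the plate sample mean either way at a set confidence level, mostly lower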
DAT uptake mod: human DAT dopamine uptake with cocaine, either direction; 110,000 compounds, 1.3% hits; Q01959; B-score at 10 µM; LLC-PK1 hDAT cells, [14C]-dopamine uptake with cocaine IC80; actives deviate in either direction;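 active means Z score or B-score, a plate-position-corrected score, falls beyond the plate's 99.7% confidence bounds, in either direction; inactive means both scores lie inside the 99.7% bounds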;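 further: scored against the spread of the other compound wells on the same plate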
FXIa mix inh: factor XIa (human) inhibition, mixture screen; P03951; purified FXIa, fluorogenic substrate, pooled mixtures; 62,000 compounds, 0.19% hits; inhibition, % at 5 µM;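 further: each value is inhibition by a whole ten-compound pool holding the compound; 0% = enzyme with no mixture and 100% = wells lacking enzyme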
Active calls of the source: *; · = no result shown. Rows were chosen to be rich in hits. Some 7.4% of all compounds tested hit in one or more screens of this group. Unless noted, no stated cut-off is given here; in the data, active means inhibition above about 20% (passing the limit was not always enough); inactive means the rest.

SMILES	FXIIa inh mix	D1 allo mod	M1 ag	M1 antagonist	DAT uptake mod	FXIa mix inh
COC(=O)c1ccc(CSc2nnc(Nc3ccc(OC)cc3)s2)o1	·	·	·	·	-0.57	·
CCOC(=O)c1c(N2C(=O)Nc3cc(Cl)c(Cl)cc3N2O)sc2c1CCCCC2	·	·	·	·	3.8*	·
CC1CCCCN1c1ncnc2ccccc12 (stereo not given)	·	·	·	·	0.082	·
Cc1ccccc1N1CCN(C(=O)c2ccccc2NC(=O)C2CC=CCC2C(=O)O)CC1 (stereo not given)	·	·	·	·	2.1*	·
CC1CN(S(=O)(=O)c2ccc(NC(=O)c3cc(-c4ccccc4O)n[nH]3)cc2)CC(C)O1 (stereo not given)	6	0.33	-1.5	0.28	0.14	2
CCC(C)n1c(SC(C)C#N)nc2ccccc2c1=O (stereo not given)	2	-4.8*	0.064	-0.91	-1.2	2
COc1ccc2cc3cc(C(=O)NC(C)C)oc3nc2c1	·	·	·	·	-8.2*	·
Cc1c(NC(=O)C2CCCN(S(=O)(=O)c3cnc[nH]3)C2)c(=O)n(-c2ccccc2)n1C (stereo not given)	2	0.48	1	0.016	·	24*
Cc1nonc1NC(=O)CSc1nc2cc(Cl)ccc2c2c1CCCC2	6	-2.5*	0.3	-0.69	0.63	5
Cc1ccc(-c2noc(CCC(=O)NCc3ccc4c(c3)OCO4)n2)cc1	0	0.5	-0.59	-0.23	1.2*	-2
COc1ccc(OCCOC(=O)c2ccc(-n3cnnn3)cc2)cc1	·	·	·	·	0.11	·
CCOc1ccc(-n2cc(C(=O)Nc3cccc(C)n3)c3cc(OC)c(OC)cc3c2=O)cc1	2	-0.91	7.6*	-0.059	1.7	-12
COc1cccc(-c2nc(CS(=O)CC(=O)O)c(C)o2)c1 (stereo not given)	5	-0.92	1.6	0.19	-0.61	1
COC(=O)c1c(/N=C/NOCc2ccc(Cl)cc2)sc2c1CCN(c1ncc(C(F)(F)F)cc1Cl)C2	·	·	·	·	-0.66	·
CCOC(=O)C1CCN(c2nc(C)nc3c2oc2ccccc23)CC1	11	·	0.9	-0.98	1.5	-8
c1ccc2c(c1)oc1c(N3CCOCC3)ncnc12	-3	3.6	-1.5	0.6	-0.13	-9
COCCNC(=O)c1ccc2c(=O)n(CCOC)c(=O)[nH]c2c1	6	·	0	-0.26	-9*	5
CC1CCc2nc(N)c(C#N)c(-c3cccn3C)c2C1 (stereo not given)	1	-0.12	·	·	-0.0025	1
Cc1nn(C)c(C)c1S(=O)(=O)N1CCC(C(=O)NC2CCCCCC2)CC1	5	0.19	0.3	-1	-2.6*	6
CCOC(=O)C1CCCN(C(=O)c2cn(C)c3ccc(S(=O)(=O)N(C)C)cc3c2=O)C1 (stereo not given)	9	0.83	0.22	0.97*	-0.92	4
O=c1c2cnn(-c3ccccc3)c2nnn1Cc1ccccn1	2	·	0.77	1	2.7*	0
Cc1[nH]c2ccc(C(=O)OCCN(C)C)cc2c1C	·	-4*	-0.63	-0.35	-0.45	·
CC1CC2(CCCCC2)N2C(=O)C(=O)c3cccc1c32 (stereo not given)	·	·	·	·	-0.42	·
Clc1cccc(-c2nc(-c3ccccn3)no2)c1	5	-6.9*	-1.5	0.57	-0.097	3
CC(C)C[C@H](NC(=O)Nc1ccc(S(N)(=O)=O)cc1)C(=O)O	-13	-0.29	·	·	1.4	-2
SMILES	FXIIa inh mix	D1 allo mod	M1 ag	M1 antagonist	DAT uptake mod	FXIa mix inh
C=CCn1c(NC)cc(=O)n(C)c1=O	9	0.12	0.27	0.45	-9.1*	7
Cc1ccc(C(=O)C2=C(O)C(=O)N(CCN(C)C)C2c2ccccn2)o1 (stereo not given)	-2	-0.0031	-0.19	0.16	·	10
COC(=O)c1ccccc1NC(=O)C1COc2ccccc2O1 (stereo not given)	·	·	0.5	-0.067	-0.71	·
COc1ccccc1N1C(=O)C2C3C=CC(C3)C2C1=O (stereo not given)	21*	-0.19	0.4	0.24	0.047	1
Cc1c(C(=O)Nc2ccc3c(c2)OCCO3)sc2nc(-c3ccccc3)cn12	·	-0.32	1.3	-0.72	-0.63	·
CCCC(=O)Nc1c2c(nn1-c1ccc(C)cc1C)CSC2	0	-0.051	0.12	0.18	-0.023	-23
Cc1n[nH]c(C)c1S(=O)(=O)Nc1ccc2c(c1)OCCO2	-6	-4.2*	0.34	2.3*	-0.099	-23

Assay outcomes (PubChem BioAssay)
